Experiments:
Format in all cases: functional
[1] = target: Solute carrier family 2, facilitated glucose transporter member 1 (Homo sapiens) (UniProt P11166); experiment: ST_JUDE_LEISH: Cytotoxicity at 2uM final concentration against transgenic Leishmania Mexicana promastigotes LmGLUT1 that are glucose transport deficient and complemented with the human glucose transporter GLUT1. Activity is measured by DNA content using SYBR green in vitro
[2] = target: Hexose transporter 1 (Plasmodium falciparum) (UniProt O97467); experiment: ST_JUDE_LEISH: Cytotoxicity at 2uM final concentration against transgenic Leishmania Mexicana promastigotes LmPfHT that are glucose transport deficient and complemented with the Plasmodium falciparum hexose transporter. Activity is measured by DNA content using SYBR green in vitro
[3] = target: Glucose transporter (Leishmania mexicana) (UniProt O61059); experiment: ST_JUDE_LEISH: Cytotoxicity at 2uM final concentration against transgenic Leishmania Mexicana promastigotes LmGT2 that are glucose transport deficient and complemented with the L. Mexicana glucose transporter 2. Activity is measured by DNA content using SYBR green in vitro

Chain of Solute carrier family 2, facilitated glucose transporter member 1 (Homo sapiens) (P11166 whole entry): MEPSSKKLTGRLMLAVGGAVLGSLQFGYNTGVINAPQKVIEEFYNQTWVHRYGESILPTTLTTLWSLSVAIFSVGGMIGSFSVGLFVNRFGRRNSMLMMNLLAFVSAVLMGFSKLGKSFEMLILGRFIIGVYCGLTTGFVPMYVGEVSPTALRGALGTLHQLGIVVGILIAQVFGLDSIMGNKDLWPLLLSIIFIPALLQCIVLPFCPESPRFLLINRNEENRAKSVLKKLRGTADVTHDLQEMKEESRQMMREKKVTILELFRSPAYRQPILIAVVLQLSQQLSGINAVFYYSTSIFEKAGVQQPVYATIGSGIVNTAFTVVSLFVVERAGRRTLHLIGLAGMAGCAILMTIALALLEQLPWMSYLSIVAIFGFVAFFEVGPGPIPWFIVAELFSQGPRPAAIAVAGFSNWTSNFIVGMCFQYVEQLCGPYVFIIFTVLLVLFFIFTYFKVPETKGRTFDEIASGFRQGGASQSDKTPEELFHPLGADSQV

Compound	inhibition [1]	inhibition [2]	inhibition [3]
CC(CN1CCN(C)CC1)C(=O)Nc1cccc(-c2cccc(-c3nc4ccccc4[nH]3)c2)c1 (stereo unspecified)	4.45%	4.44%	2.44%
CSc1ccc(CN2CCC(NC(=O)c3ccc(-c4cccc(C(F)(F)F)c4)s3)CC2)cc1	3.18%	0.48%	3.3%
Cc1c(CN2CCC(N3CCC(C(=O)NC4CC4)CC3)CC2)[nH]c2c(Cl)cccc12	9.37%	11.6%	9.75%
O=C(Nc1ccc(C(=O)OCC(c2ccccc2)c2ccccc2)cc1)N[C@@H](Cc1ccc(O)cc1)C(=O)NC1CCN(Cc2ccc(O)cc2)C1 (stereo partly specified)	-0.47%	-1.74%	-3.39%
O=C(/C=C/c1ccc(Cl)c(Cl)c1)NCCCCCN1CCCN(C(=O)Nc2cccc(F)c2)CC1	0.1%	0.29%	3.86%
COc1ccc(CCNCCCCCCNCCc2ccc(Cl)cc2)c(Cl)c1OC	73.4%	16.7%	102%
COc1ccc2nc(C)cc(NCc3ccc4ccccc4c3)c2c1	12.8%	9.9%	5.11%
CC(=O)N[C@@H]1c2cc(C(C)=O)ccc2OC(C)(C)[C@@H]1O	-0.93%	-0.7%	-0.73%
CC(=O)Nc1ccc(C(=O)Nc2ccc(-c3cccc(-c4nc5ccccc5[nH]4)c3)cc2)cn1	0.89%	0.79%	-0.56%
O=C(Nc1ccc(C(=O)N2CCN(CCN3CCN(c4cccc(C(F)(F)F)c4)CC3)CC2)cc1)c1cc(Cl)cc(Cl)c1	3.84%	0.79%	2.52%
Cc1ccc2c(=O)c3cc(C)ccc3[nH]c2c1	3.4%	0.93%	0.54%
CCOC(=O)CCCCOc1c(OC)cc(Cc2cnc(N)nc2N)cc1OC	6.18%	6.88%	6.09%
